Reference: PubChem BioAssay (NCATS)
Records with an inconclusive call do not appear. Calls of active or inactive are those of the source. Calls follow the shape of the dose curve; as a rule, active = well fitted inhibition curve with a large enough effect; inconclusive = small, poorly fitted or top-dose-only effect; inactive = flat fitted curve, though single readings scatter.

test system: CP250; assay: qHTS profiling for inhibitors of Plasmodium falciparum proliferation (AID 504749); also: nearly all actives have a fitted effect of over 60% in size;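 as to activity, negative = inhibition: 0% = DMSO vehicle and full inhibition = artemisinin control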; conditions: P. falciparum in erythrocytes, SYBR Green DNA, 72 h; series mostly up to 28.7 µM; activity, negative = inhibition: at the top concentration
Summary of the method: (§1)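 Quantitative HTS: compounds pinned into medium, infected erythrocytes added (0.3% parasitemia, 2.5% hematocrit), 72 h culture at 37 C under 5% CO2. Saponin/Triton lysis with SYBR Green I, overnight RT, then fluorescence read.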
Potency is read from the fitted curve at half-maximal effect.

Compound	activity, negative = inhibition	Potency
COC(=O)[C@H]1[C@H]2CC3c4[nH]c5ccccc5c4CCN3C[C@@H]2CC[C@@H]1O (some centres undefined)	11% (inactive)	
CCCCCCOc1ccc(C(=N)N(CCCC)CCCC)c2ccccc12		8.91 µM (active)
Clc1cc(Cl)c(OCC#CI)cc1Cl		11.2 µM (active)
CN=C(NC#N)Nc1ccc(C2=NNC(=O)C[C@@H]2C)cc1	3.25% (inactive)	
Cc1cn([C@H]2C[C@H](O)[C@@H](CO)O2)c(=O)[nH]c1=O	0.59% (inactive)	

test system: CP252; assay: as above; conditions: P. falciparum in erythrocytes, SYBR Green DNA, 72 h; series mostly up to 28.7 µM; activity, negative = inhibition: at the top concentration
Summary of the method: as §1

Compound	Potency	activity, negative = inhibition
COc1cc(-c2ccc(-[n+]3nc(-c4ccccc4)nn3-c3ccc([N+](=O)[O-])cc3)c(OC)c2)ccc1-[n+]1nc(-c2ccccc2)nn1-c1ccc([N+](=O)[O-])cc1	8.91 µM (active)	
CC(C)=O		-5.6% (inactive)
CC1=C(/C=C/C(C)=C/C=C/C(C)=C/CO)C(C)(C)CCC1	10 µM (active)	
CCN(CC)CCOc1ccc(-c2nc3cc(Cl)ccc3s2)cc1		-19.7% (inactive)
CCNC(=O)[C@@H]1CCCN1C(=O)[C@H](CCCN=C(N)N)NC(=O)[C@H](CC(C)C)NC(=O)[C@@H](Cc1c[nH]c2ccccc12)NC(=O)[C@H](Cc1ccc(O)cc1)NC(=O)[C@H](CO)NC(=O)[C@H](Cc1c[nH]c2ccccc12)NC(=O)[C@H](Cc1cnc[nH]1)NC(=O)[C@@H]1CCC(=O)N1	11.2 µM (active)	
CN(C)CCCN1c2ccccc2C(C)(C)c2ccccc21		-27.1% (inactive)
CCCCCC(CC)COC(=O)CC(C(=O)OCC(CC)CCCC)S(=O)(=O)O (centres undefined)		2.46% (inactive)
O=CCCCC=O		-1.88% (inactive)
CCCCC(=O)O[C@]1(C(=O)CO)[C@H](C)C[C@H]2[C@@H]3CCC4=CC(=O)C=C[C@]4(C)[C@@]3(F)[C@@H](O)C[C@@]21C		-4.63% (inactive)
CCOC(=O)C1=C(C)NC(C)=C(C(=O)OCC)C1c1ccccc1C=CC(=O)OC(C)(C)C	10 µM (active)	
CC1=C(/C=C/C(C)=C/C=C/C(C)=C/C=C/C=C(C)/C=C/C=C(C)/C=C/C2=C(C)C(=O)CCC2(C)C)C(C)(C)CCC1=O		1.52% (inactive)
CN1C(=O)CN2CCc3ccccc3C2c2cc(Cl)ccc21 (centres undefined)		-12.6% (inactive)
CC(C)N=c1cc2n(-c3ccc(Cl)cc3)c3ccccc3nc-2cc1Nc1ccc(Cl)cc1		-5.13% [at 12.8 µM] (inactive)
CCOC(=O)C1=CC2(CC)CCCN3CCc4c(n1c1ccccc41)C32 (centres undefined)	11.2 µM (active)	
O=C(O)c1cc(=O)c2c3nc4ccccc4oc-3cc(=O)c2[nH]1		-10.8% (inactive)
COC(=O)[C@H]1[C@H]2CC3c4[nH]c5ccccc5c4CCN3C[C@@H]2CC[C@@H]1O (some centres undefined)		5.56% (inactive)
CCCCCCOc1ccc(C(=N)N(CCCC)CCCC)c2ccccc12	10 µM (active)	
CN=C(NC#N)Nc1ccc(C2=NNC(=O)C[C@@H]2C)cc1		9.41% (inactive)
Cc1cn([C@H]2C[C@H](O)[C@@H](CO)O2)c(=O)[nH]c1=O		-0.744% (inactive)
